Hits are enriched below; roughly 4% of the tested compounds scored in any of these assays.
Gli-Sufu antag: blocks Gli-Sufu signaling in a luciferase reporter; Sufu-KO-LIGHT fibroblasts, Gli luciferase reporter luminescence; 340,000 tested, 0.74% active; AID 588413; inhibition, % at 5 µM;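 active means inhibition above about 55%, limit read from the data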;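 further: 0% = DMSO-treated cells and 100% = wells with medium but no cells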
CSC inhib: cancer stem cell inhibition; cancer stem cell-like cells viability, luminescence; inhibition, % at 7.5 µM; 300,000 tested, 1.1% active; in the data active means inhibition above about 75%; tested in HMLE shEcad cells
PAX8 reporter: PAX8 transcriptional activity inhibition. AID 652154. RMG-I TPO-luciferase reporter, SteadyGlo, 24 h. inhibition, % at 12.6 µM. 360,000 tested, 1.2% active;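 active means mean replicate inhibition at least 60% with every replicate also reaching 60%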;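 further: luciferase light reporting Pax8 driven TPO promoter activity; plate controls were median of neutral control wells for no effect and mitoxantrone controls for full effect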
Mdm2 MdmX PPI: human Mdm2/MdmX binding inhibition | SaOS-2 split-luciferase Mdm2/MdmX complementation, luminescence | 330,000 tested, 3% active | AID 485346 | O15151+Q00987 | inhibition, % at 8 µM;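 active means inhibition of at least 50% at 8 µM in the primary screen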
Target sequence (O15151 whole entry, looked up): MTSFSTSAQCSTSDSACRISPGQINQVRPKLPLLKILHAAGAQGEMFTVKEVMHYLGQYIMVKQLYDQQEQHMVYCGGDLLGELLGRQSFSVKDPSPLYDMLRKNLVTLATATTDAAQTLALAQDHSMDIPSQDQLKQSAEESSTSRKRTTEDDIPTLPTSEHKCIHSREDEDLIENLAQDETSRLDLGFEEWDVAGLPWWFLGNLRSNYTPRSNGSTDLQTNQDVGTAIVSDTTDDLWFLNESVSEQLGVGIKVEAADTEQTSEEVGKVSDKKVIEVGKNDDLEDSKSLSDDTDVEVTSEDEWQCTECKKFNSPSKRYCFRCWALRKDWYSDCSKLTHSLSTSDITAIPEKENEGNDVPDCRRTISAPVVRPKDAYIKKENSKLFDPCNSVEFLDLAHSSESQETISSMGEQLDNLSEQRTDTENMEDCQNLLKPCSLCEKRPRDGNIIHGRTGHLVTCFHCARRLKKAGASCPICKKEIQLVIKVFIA
Target sequence (Q00987 whole entry, looked up): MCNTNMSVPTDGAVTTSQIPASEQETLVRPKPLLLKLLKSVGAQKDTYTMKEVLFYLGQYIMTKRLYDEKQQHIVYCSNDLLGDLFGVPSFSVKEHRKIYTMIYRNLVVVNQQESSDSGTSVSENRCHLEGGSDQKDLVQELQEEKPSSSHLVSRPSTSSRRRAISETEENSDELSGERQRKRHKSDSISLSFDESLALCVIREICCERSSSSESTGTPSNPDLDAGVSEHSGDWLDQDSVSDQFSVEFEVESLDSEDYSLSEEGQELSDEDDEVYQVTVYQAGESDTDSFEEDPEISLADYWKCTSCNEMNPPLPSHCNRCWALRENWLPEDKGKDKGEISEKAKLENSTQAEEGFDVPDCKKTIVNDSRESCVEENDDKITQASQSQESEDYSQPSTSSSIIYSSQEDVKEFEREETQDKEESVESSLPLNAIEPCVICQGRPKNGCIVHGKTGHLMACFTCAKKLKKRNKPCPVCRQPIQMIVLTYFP
Shn3 3UTR inh: inhibitors of Schnurri-3 3'UTR reporter in osteoblasts; Clone20 osteoblast Shn3 3'UTR firefly luciferase, 24 h; 360,000 tested, 0.52% active; inhibition, % at 12.5 µM; AID 588674;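 active means mean inhibition of at least 75% with every replicate also reaching 75%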;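 further: 0% = median of neutral control wells and 100% = pilot-screen positive control compound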
Beta cell apopt: beta cell apoptosis inhibition | INS-1E cytokine-induced death, ATP luminescence, 48 h; percent of positive-control rescue, neutral wells zero | protection from apoptosis, % (test concentration not listed) | 300,000 tested, 0.8% active;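 active means Every replicate reaches about 75%, or at least half do and their mean reaches it too, limit read from the data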;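 further: 0% = cytokine-treated negative control wells and 100% = positive control rescue; higher means more ATP so stronger rescue from cytokine killing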
Active calls of the source: *; / = not tested or not shown.

SMILES	Gli-Sufu antag	CSC inhib	PAX8 reporter	Mdm2 MdmX PPI	Shn3 3UTR inh	Beta cell apopt
O=C(Cc1ccncc1)N1CCCCN2[C@H](C1)[C@H](c1ccc(C#Cc3ccccc3F)cc1)[C@@H]2CO	/	/	77*	/	/	/
Nc1cc(Cl)c2nonc2c1[N+](=O)[O-]	-9	36	76*	/	95*	-1
COC(=O)C1=C(c2ccc(F)cc2F)C[C@@H]2CC[C@H]1N2C(=O)NC1CCCCC1	3	12	/	7	1	-8
N#Cc1cccc(-c2ccc([C@@H]3[C@@H](CO)N4CCCCN(C(=O)Cc5cccnc5)C[C@H]34)cc2)c1	/	/	-8	/	/	/
CCCc1nc2ccc(Br)cc2c(=O)n1-c1ccc([N+](=O)[O-])c(C(F)(F)F)c1	44	127*	93*	37	93*	99*
COC(=O)C1=C(c2ccc(OCc3ccccc3)cc2)C[C@@H]2CC[C@H]1N2C(=O)NCCCCc1ccccc1	/	/	62*	/	82	/
C=C1C(C)C2C(Cc3ccccc3)NC(=O)C23OC(=O)/C=C/C(O)CCCC(C)C/C=C/C3C1O (stereo unspecified)	36	/	93*	/	65	/
COC(=O)[C@H]1[C@H](CO)[C@H]2Cn3c(ccc(C4=CCCCC4)c3=O)[C@@H]1N2Cc1cccnc1	/	/	3	/	/	/
O=C(Cc1cccnc1)N1CCCCN2[C@@H](CO)[C@@H](c3ccc(C#CC4CCCC4)cc3)[C@@H]2C1	/	/	-10	/	/	/
COc1c(O)cc2c(c1OC)-c1ccc(OC)c(=O)cc1C(NC(C)=O)CC2 (stereo unspecified)	43	/	77*	/	9	/
Brc1ccc(Oc2ccc(Br)cc2Br)c(Br)c1	-5	29	/	11	-16	6
O=C(Cc1cccnc1)N1CCCCN2[C@@H](CO)[C@@H](c3ccc(C#CC4(O)CCCC4)cc3)[C@@H]2C1	/	/	2	/	/	/
Cc1cccc(N=C2c3cc([N+](=O)[O-])ccc3-c3c2cc([N+](=O)[O-])cc3[N+](=O)[O-])c1	9	/	66*	/	-21	/
O=C(Cc1cccnc1)N1CCCCN2[C@H](C1)[C@@H](c1ccc(C#CC3CC3)cc1)[C@@H]2CO	/	/	-36	/	/	/
Cc1sc2ccccc2c1CC1=NCCN1	61*	-10	-10	0	7	2
Cc1cccc(S(=O)(=O)N2[C@@H]3Cn4c(ccc(-c5cccc(F)c5)c4=O)[C@H]2[C@@H](C(=O)O)[C@@H]3CO)c1	/	/	-6	/	/	/
COC(=O)[C@H]1[C@H](CO)[C@H]2Cn3c(ccc(/C=C/c4ccccc4)c3=O)[C@@H]1N2CC1CCCC1	/	/	22	/	/	/
CCOC(=O)c1c(NC(=O)c2c(N)n(CCCOC)c3nc4ccccc4nc23)sc2c1CCCC2	7	3	/	49	8	2
c1ccc2oc(N3CCNCC3)nc2c1	1	10	/	26	-22	1
CCOC(C[n+]1c(-c2ccccc2)cc(C)cc1-c1ccccc1)OCC	0	3	67*	33	3	3
CCCCCn1c(=O)c(C(=O)Nc2ncccc2C)c(O)c2ccccc21	24	-3	11	18	12	88*
CC(C)CCn1c(=O)c(C(=O)Nc2ccccc2S(N)(=O)=O)c(O)c2ccccc21	-11	47	69*	42	44	/
COc1ccc(C#Cc2ccc([C@H]3[C@H](CO)N4CCCCN(C(=O)Cc5cccnc5)C[C@@H]34)cc2)cc1	/	/	-1	/	/	/
CC1=C(N2CC2)C(=O)C(CO)=C(N2CC2)C1=O	28	/	118*	/	96*	/
CC[C@@]1(O)C(=O)OCc2c1cc1n(c2=O)Cc2cc3ccccc3nc2-1	/	60	/	/	/	103*
SMILES	Gli-Sufu antag	CSC inhib	PAX8 reporter	Mdm2 MdmX PPI	Shn3 3UTR inh	Beta cell apopt
O=C(Cc1cccnc1)N1CCCCN2[C@@H](CO)[C@@H](c3ccc(/C=C/c4ccccc4)cc3)[C@@H]2C1	/	/	6	/	/	/
CC(=O)OC1(C)CC(C)C(=O)C(C(O)CC2CC(=O)NC(=O)C2)C1 (stereo unspecified)	89*	/	/	/	95*	/
COC(=O)c1nc(-c2ccc3c(n2)C(=O)C(N)=C(OC)C3=O)c(N)c(-c2ccc(OC)c(OC)c2O)c1C	58*	113*	17	36	46	111*
COc1cc2c(c(OC)c1O)-c1ccc(OC)c(=O)cc1C(NC(=O)C(F)(F)F)CC2 (stereo unspecified)	49	/	80*	/	20	/
COC(=O)[C@@H]1[C@@H](CO)[C@@H]2Cn3c(ccc(-c4cccc(OC)c4)c3=O)[C@H]1N2C(=O)c1ccccc1F	/	/	10	/	/	/
O=C(Cc1cccnc1)N1CCCCN2[C@H](C1)[C@H](c1ccc(C#CC3CCCC3)cc1)[C@@H]2CO	/	/	92*	/	/	/
C[C@H]1CN([C@@H](C)CO)C(=O)c2c(c3ccccc3n2C)-c2ccccc2CO[C@@H]1CN(C)C(=O)Oc1ccccc1	/	/	27	/	/	/
O=C(Cc1ccccn1)N1CCCCN2[C@H](C1)[C@@H](c1ccc(Br)cc1)[C@@H]2CO	/	/	-7	/	/	/
CC(=NNC(=S)N1CC2CCC(CC2)C1)c1nccs1	91*	/	-34	/	93*	/
COC(=O)C1=Nc2ccccc2/C1=C\c1c(O)n(-c2ccc(Br)cc2)c(=O)[nH]c1=O	7	9	17	/	-4	-3
CCCCCCC[n+]1ccc(-c2cc[n+](CCCCCCC)cc2)cc1	13	0	86*	1	76	102*

Compound activity: PubChem, several laboratories
